Read-out in test [1]: Interleukin-1 alpha (IL1a), IL1A (gene 3552)
In words: BSK_KF3CT_IL1a: BioMAP Diversity Plus: KF3CT Assay for Interleukin-1 alpha (IL1a) Biomarker Activity (AID 2283070). Conditions: primary human keratinocytes with fibroblasts; actives raise or lower the signal. The gist of the method: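 Primary skin co-culture (keratinocytes, foreskin fibroblasts), 24 h exposure; ELISA for IL-1a; bidirectional curve fit vs DMSO.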

Read-out in test [2]: TIMP metallopeptidase inhibitor 2 (TIMP2), TIMP2 (gene 7077)
The test can be described thus: BSK_KF3CT_TIMP2: BioMAP Diversity Plus: KF3CT Assay for TIMP metallopeptidase inhibitor 2 (TIMP2) Biomarker Activity (AID 2283071). Conditions: primary human keratinocytes with fibroblasts; actives raise or lower the signal. The gist of the method:
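ELISA readout of TIMP-2 in keratinocyte plus foreskin fibroblast co-cultures (human skin primary cells), 24 h post-dose. Gain or loss of signal fitted relative to DMSO.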

Read-out in test [3]: Transforming growth factor beta 1 (TGFb1), TGFB1 (gene 7040)
The test can be described thus: BSK_KF3CT_TGFb1: BioMAP Diversity Plus: KF3CT Assay for Transforming growth factor beta 1 (TGFb1) Biomarker Activity (AID 2283072). Conditions: primary human keratinocytes with fibroblasts; actives raise or lower the signal. In outline:
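Read-out: ELISA for TGF-b1 in keratinocyte/foreskin fibroblast human skin co-culture, 24 h after dosing; bidirectional curve fit vs DMSO baseline; gain or loss of signal scored.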

Read-out in test [4]: C-C motif chemokine 2 (Homo sapiens) (UniProt P13500)
The test can be described thus: BSK_KF3CT_MCP1: BioMAP Diversity Plus: KF3CT Assay for Monocyte Chemoattractant Protein 1 (MCP1/CCL2) Biomarker Activity (AID 2283073). Conditions: primary human keratinocytes with fibroblasts; actives raise or lower the signal. In outline: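 ELISA read-out of MCP-1, 24 h post-dose, in primary human skin keratinocytes co-cultured with fibroblasts. Parallel SRB staining monitors cytotoxicity; changes fitted both directions relative to DMSO.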

Read-out in test [5]: Matrix Metallopeptidase 9 (MMP9), MMP9 (gene 4318)
The test can be described thus: BSK_KF3CT_MMP9: BioMAP Diversity Plus: KF3CT Assay for Matrix Metallopeptidase 9 (MMP9) Biomarker Activity (AID 2283074). Conditions: primary human keratinocytes with fibroblasts; actives raise or lower the signal. In outline: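 ELISA read-out of MMP-9 at 24 h post-dosing in a co-culture of human skin keratinocytes and foreskin fibroblasts. Gain or loss of signal was fitted in both directions against DMSO.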

Read-out in test [6]: CD40, CD40 (gene 958)
In words: BSK_LPS_CD40: BioMAP Diversity Plus: LPS Assay for CD40 Biomarker Activity (AID 2283076). Conditions: primary human HUVEC with PBMC; actives raise or lower the signal. In outline:
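In the LPS system of human endothelial cells with peripheral blood mononuclear cells, CD40 levels were read by ELISA 24 h post-treatment. Signal changes in either direction were fitted against the DMSO baseline, with parallel SRB protein staining.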

Read-out in test [7]: E-selectin (Homo sapiens) (UniProt P16581)
In words: BSK_LPS_Eselectin: BioMAP Diversity Plus: LPS Assay for Eselectin Biomarker Activity (AID 2283077). Conditions: primary human HUVEC with PBMC; actives raise or lower the signal. The gist of the method:
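E-selectin ELISA on LPS-stimulated endothelial cell/PBMC co-cultures, read 24 h post-treatment; gains and losses fitted against DMSO. Parallel SRB staining (0.1% SRB after 10% TCA fixation, 560 nm) flags overt cytotoxicity.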

Read-out in test [8]: Interleukin-8 (IL8), CXCL8 (gene 3576)
The test can be described thus: BSK_LPS_IL8: BioMAP Diversity Plus: LPS Assay for Interleukin-8 (IL8) Biomarker Activity (AID 2283078). Conditions: primary human HUVEC with PBMC; actives raise or lower the signal. In outline:
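ELISA read-out of IL-8 after 24 h chemical treatment of LPS-activated endothelial/PBMC human primary co-cultures. Changes either up or down relative to DMSO; overt cytotoxicity checked by sulforhodamine B staining in parallel wells.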

Test [9] in a line: BSK_LPS_SRB: Viability Assessment in the BioMAP Diversity Plus: LPS Assay (AID 2283079).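 Note: total protein by sulforhodamine B absorbance as a cytotoxicity measure; measured one day after compound addition.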 Conditions: primary human HUVEC with PBMC. In outline: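 SRB viability endpoint: cells fixed with 10% TCA, stained with 0.1% SRB, read at 560 nm, 24 h post-dose. HUVEC/PBMC co-culture; signal change in either direction scored relative to DMSO.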
Read-out in test [10]: Interleukin-1 alpha (IL1a), IL1A (gene 3552)
The test can be described thus: BSK_LPS_IL1a: BioMAP Diversity Plus: LPS Assay for Interleukin-1 alpha (IL1a) Biomarker Activity (AID 2283080). Conditions: primary human HUVEC with PBMC; actives raise or lower the signal. In outline: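 Readout is IL-1a level by ELISA, 24 h post-dose, fitted as gain or loss relative to DMSO. System: LPS-activated human primary co-culture of vascular endothelium and peripheral blood mononuclear cells, with parallel SRB total-protein cytotoxicity.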

Read-out in test [11]: Monocyte Chemoattractant Protein-1 (MCP1), CCL2 (gene 6347)
The test can be described thus: BSK_LPS_MCP1: BioMAP Diversity Plus: LPS Assay for Monocyte Chemoattractant Protein-1 (MCP1) Biomarker Activity (AID 2283081).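 For AC50: secreted MCP-1 protein quantified by ELISA in culture supernatant.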 Conditions: primary human HUVEC with PBMC; actives raise or lower the signal. In outline: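 Secreted MCP-1 read by ELISA at 24 h post-dosing in an LPS-activated co-culture of endothelial cells with peripheral blood mononuclear cells. Fits run in both directions, DMSO as baseline; parallel SRB staining tracks overt cytotoxicity.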

Test [12] in a line: BSK_LPS_PGE2: BioMAP Diversity Plus: LPS Assay for Prostaglandin E2 (PGE2) Biomarker Activity (AID 2283082). Conditions: primary human HUVEC with PBMC; actives raise or lower the signal. The gist of the method: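 ELISA read-out of PGE2 from human umbilical vein endothelial cells co-cultured with peripheral blood mononuclear cells under LPS, 24 h post-dose. Gain or loss of signal scored relative to DMSO baseline.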

Read-out in test [13]: Macrophage colony-stimulating factor (MCSF), CSF1 (gene 1435)
In words: BSK_LPS_MCSF: BioMAP Diversity Plus: LPS Assay for Macrophage colony-stimulating factor (MCSF) Biomarker Activity (AID 2283083). Conditions: primary human HUVEC with PBMC; actives raise or lower the signal. The gist of the method: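 Bidirectional fitting against DMSO was applied to M-CSF levels read by ELISA at 24 h post-dose. The system pairs human umbilical vein endothelium with peripheral blood mononuclear cells; parallel SRB staining tracked cytotoxicity.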

Read-out in test [14]: Tissue Factor, F3 (gene 2152)
The test can be described thus: BSK_LPS_TissueFactor: BioMAP Diversity Plus: LPS Assay for Tissue Factor Biomarker Activity (AID 2283084). Conditions: primary human HUVEC with PBMC; actives raise or lower the signal. The gist of the method:
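Compound was added to an endothelial cell/PBMC co-culture, and after 24 h tissue factor (CD142) was read by ELISA. Gain or loss of signal was fitted against a DMSO baseline, and parallel SRB staining (560 nm) tracked overt cytotoxicity.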

Read-out in test [15]: Tumor necrosis factor (Homo sapiens) (UniProt P01375)
In words: BSK_LPS_TNFa: BioMAP Diversity Plus: LPS Assay for Tumour Necrosis Factor alpha (TNFa) Biomarker Activity (AID 2283085).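 For AC50: TNFa protein level quantified by ELISA in the co-culture.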 Conditions: primary human HUVEC with PBMC; actives raise or lower the signal. The gist of the method: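 HUVEC/PBMC co-culture, LPS-stimulated; 24 h post-dose; TNFa by ELISA; gain or loss of signal fitted bidirectionally vs DMSO baseline.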

Read-out in test [16]: Vascular cell adhesion molecule 1 (VCAM1), VCAM1 (gene 7412)
In words: BSK_LPS_VCAM1: BioMAP Diversity Plus: LPS Assay for Vascular cell adhesion molecule 1 (VCAM1) Biomarker Activity (AID 2283086). Conditions: primary human HUVEC with PBMC; actives raise or lower the signal. In outline:
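ELISA read-out of VCAM-1 at 24 h post-dosing in an LPS-driven HUVEC/PBMC primary human co-culture; gain or loss of signal fitted bidirectionally against DMSO baseline. Cytotoxicity tracked in parallel cultures by SRB total-protein staining.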

Read-out in a further test: CD38, CD38 (gene 952)
In words: BSK_SAg_CD38: BioMAP Diversity Plus: SAg Assay for CD38 Biomarker Activity (AID 2283087). Conditions: primary human HUVEC with PBMC; actives raise or lower the signal. In outline:
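Measures CD38 on a human endothelial/PBMC co-culture driven by SEB and TSST-1, 24 h after compound exposure, using ELISA with fluorescence detection; DMSO defines baseline for bidirectional curve fitting.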

Read-out in the next test: CD69, CD69 (gene 969)
In words: BSK_SAg_CD69: BioMAP Diversity Plus: SAg Assay for CD69 Biomarker Activity (AID 2283089).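 For AC50: cell surface CD69 protein quantified by ELISA with fluorescence detection.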 Conditions: primary human HUVEC with PBMC; actives raise or lower the signal. The gist of the method:
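ELISA, fluorescence read-out: CD69 on human umbilical vein endothelial cell + PBMC co-culture, 24 h post-dosing. Gain or loss of signal fitted bidirectionally against DMSO baseline.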

Read-out in test [17]: urokinase plasminogen activator (uPA), PLAU (gene 5328)
In words: BSK_KF3CT_uPA: BioMAP Diversity Plus: KF3CT Assay for urokinase plasminogen activator (uPA) Biomarker Activity (AID 2283075). Conditions: primary human keratinocytes with fibroblasts; actives raise or lower the signal. The gist of the method:
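Skin co-culture (keratinocytes + foreskin fibroblasts), human primary; 24 h post-dose; uPA by ELISA; gain/loss fit vs DMSO baseline.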

Read-out in test [18]: CD40, CD40 (gene 958)
In words: BSK_SAg_CD40: BioMAP Diversity Plus: SAg Assay for CD40 Biomarker Activity (AID 2283088). Conditions: primary human HUVEC with PBMC; actives raise or lower the signal. In outline:
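CD40 is measured by fluorescence ELISA in an endothelial/PBMC primary human co-culture at 24 h post-dose. Fitting is bidirectional, DMSO baseline. Parallel SRB staining (560 nm) flags cytotoxicity.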

The structures appear in SMILES notation. Active and inactive are the calls of the source. Rule for the calls: active = hit-call score of the fitted dose curve at least 0.9, where 1 is the maximum; inactive = score below 0.9.

Chain of Tumor necrosis factor (Homo sapiens) (P01375 whole entry, looked up): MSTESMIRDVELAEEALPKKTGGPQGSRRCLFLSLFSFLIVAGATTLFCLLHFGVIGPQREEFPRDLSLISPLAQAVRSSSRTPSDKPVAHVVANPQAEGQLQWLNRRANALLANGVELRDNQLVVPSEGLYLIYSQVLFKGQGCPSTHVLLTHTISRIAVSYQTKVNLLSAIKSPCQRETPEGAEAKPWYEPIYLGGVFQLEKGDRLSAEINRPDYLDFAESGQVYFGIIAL
Chain of E-selectin (Homo sapiens) (P16581 whole entry, looked up): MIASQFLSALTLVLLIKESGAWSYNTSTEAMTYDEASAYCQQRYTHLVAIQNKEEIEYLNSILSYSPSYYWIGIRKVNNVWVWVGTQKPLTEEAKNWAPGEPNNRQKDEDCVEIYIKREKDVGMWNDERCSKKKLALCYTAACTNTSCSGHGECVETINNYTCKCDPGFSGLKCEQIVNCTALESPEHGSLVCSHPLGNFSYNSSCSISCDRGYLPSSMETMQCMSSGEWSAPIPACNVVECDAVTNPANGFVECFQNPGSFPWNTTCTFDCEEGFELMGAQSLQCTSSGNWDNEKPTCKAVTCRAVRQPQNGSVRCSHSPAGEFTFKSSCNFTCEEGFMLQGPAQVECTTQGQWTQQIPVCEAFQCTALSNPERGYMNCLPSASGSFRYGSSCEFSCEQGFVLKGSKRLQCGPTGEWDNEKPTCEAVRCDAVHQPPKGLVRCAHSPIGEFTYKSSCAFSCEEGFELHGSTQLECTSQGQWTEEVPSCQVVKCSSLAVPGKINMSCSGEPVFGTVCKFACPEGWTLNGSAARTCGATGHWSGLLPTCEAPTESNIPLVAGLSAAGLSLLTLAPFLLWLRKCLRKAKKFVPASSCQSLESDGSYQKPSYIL

Consider `CC/C=C\CCOC(=O)c1ccccc1O`, for which the AC50 was 30.2 µM (active) in test [1]; 14.7 µM (active) in [2]; 14.5 µM (active) in test [3]; 36.2 µM (active) in the test with CD40, CD40 (gene 958) [6]; 38.1 µM (active) in test [7]; 33.5 µM (active) in test [8]. Also, the AC50 was 30.7 µM (active) in test [9]; 29.6 µM (active) in test [10]; 32.8 µM (active) in test [11]; 33 µM (active) in test [13]; 33 µM (active) in test [14]; 31.5 µM (active) in test [15]. Further, the AC50 in [16] was 37.9 µM (active); with CD38, CD38 (gene 952) it was 31 µM (active); with CD69, CD69 (gene 969) it was 20 µM (active). Also, the outcome in test [4], in test [5] and in [12] was inactive.
For the compound `CCCCCC1=CCCC1=O`, the result in test [1], in [2], in test [3], in [4], in test [5] and in test [17] was inactive. The outcome with CD40, CD40 (gene 958) [6] is “inactive”; in test [7], “inactive”; in test [9] it was “inactive”; in test [10], “inactive”; in test [11], “inactive”; in test [12], “inactive”. Moreover, the outcome in test [13] was “inactive”; in test [15], “inactive”; with CD38, CD38 (gene 952), “inactive”; in the test with CD40, CD40 (gene 958) [18], “inactive”; with CD69, CD69 (gene 969), “inactive”. For the same compound, in test [16], the AC50 is 24 µM (active).
For `C=CCCCCCCCCC=O`, the outcome in test [1], in test [2], in [3], in test [4], in [5] and in test [17] was inactive. Also, the outcome with CD40, CD40 (gene 958) [6] was “inactive”; in [7], “inactive”; in [8], “inactive”; in test [9], “inactive”; in [10], “inactive”; in test [11] it was “inactive”. For the same compound, the outcome in [12] was “inactive”; in test [13] it was “inactive”; in [14] it was “inactive”; in [15], “inactive”; in test [16], “inactive”; with CD38, CD38 (gene 952) it was “inactive”. Also, the outcome with CD69, CD69 (gene 969) was inactive.

What is called AC50 is the concentration at which the activity in the assay is half-maximal.

For the origin of these results see PubChem BioAssay (EPA / NIEHS).
